Shown are actives, neighbours in structure and some others; about 18% of the full set was active somewhere.
DT40 TDP1 CPT = growth inhibition of DT40 Tdp1-/-;hTDP1 cells with camptothecin (screen for TDP1 inhibitors) | chicken DT40 Tdp1-/-;hTDP1 cells + 20 nM CPT, ATP luminescence, 48 h | Potency, µM (series often up to 46.2 µM), for inactives: top-dose activity change, negative = growth inhibition, most hits filed as inhibitors | hit rate 12% among 420,000; note: potency is the fitted concentration of half-maximal effect; nearly all actives have a fitted effect of over 55% in size
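Cell growth measured by CellTiter-Glo luminescence after a minimum 48 h, 37 C compound exposure with 20 nM CPT in Tdp1-knockout DT40 cells stably expressing hTDP1, seeded 400/well; qHTS titration format.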
IL-1B inflam inh = inhibitors of inflammasome signaling (IL-1 beta secretion) | THP-1 LPS/ATP IL-1B secretion, AlphaLISA, 16 h; stronger effect = lower value | activity change, % at 57.5 µM | hit rate 4.7% among 360,000 | AID 743279; in the data active = activity change below about -50%; inconclusive = mostly about -30% to -49%
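THP-1 cells pretreated 1 hr with compounds (up to 57.5 uM final), then stimulated with LPS (250 ng/mL final) plus ATP (1.25 mM final); secreted IL-1B measured by AlphaLISA after 16 hr, decreased signal indicating inhibition.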
Six1-Eya2 blk = inhibitors of human Six1/Eya2 interaction; AlphaScreen GST-Six1/His-Eya2 binding, biochemical; stronger effect = lower value; activity change, % (no concentration beside the values); hit rate 0.56% among 360,000; in the data active = activity change below about -65%; inconclusive = mostly about -30% to -63%
Target sequence (O00167 whole entry, looked up): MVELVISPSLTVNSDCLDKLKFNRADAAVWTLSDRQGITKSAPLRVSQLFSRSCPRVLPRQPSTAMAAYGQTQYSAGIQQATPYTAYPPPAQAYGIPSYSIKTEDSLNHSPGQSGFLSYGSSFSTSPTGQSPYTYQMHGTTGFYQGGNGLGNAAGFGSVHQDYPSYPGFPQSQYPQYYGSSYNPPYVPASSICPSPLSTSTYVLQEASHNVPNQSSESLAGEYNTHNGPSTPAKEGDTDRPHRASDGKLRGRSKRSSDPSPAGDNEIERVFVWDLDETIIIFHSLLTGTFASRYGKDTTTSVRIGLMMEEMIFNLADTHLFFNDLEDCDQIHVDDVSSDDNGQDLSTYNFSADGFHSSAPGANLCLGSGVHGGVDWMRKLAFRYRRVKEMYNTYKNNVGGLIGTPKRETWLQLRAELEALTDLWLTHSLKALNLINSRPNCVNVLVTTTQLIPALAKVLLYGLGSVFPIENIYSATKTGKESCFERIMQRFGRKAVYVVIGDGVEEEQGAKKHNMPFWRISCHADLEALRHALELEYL
Target sequence (Q15475 whole entry, looked up): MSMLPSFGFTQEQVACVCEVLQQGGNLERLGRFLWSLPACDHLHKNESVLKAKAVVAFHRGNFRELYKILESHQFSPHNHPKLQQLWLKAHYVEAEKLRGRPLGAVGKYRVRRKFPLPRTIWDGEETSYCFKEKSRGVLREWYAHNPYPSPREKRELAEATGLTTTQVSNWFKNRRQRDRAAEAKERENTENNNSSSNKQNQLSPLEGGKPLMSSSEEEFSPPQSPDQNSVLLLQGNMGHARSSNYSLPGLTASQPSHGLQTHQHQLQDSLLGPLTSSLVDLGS
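AlphaScreen with GST-Six1 and His-Eya2 (5X mix: 250 nM and 500 nM), glutathione donor and nickel acceptor beads; buffer 50 mM Tris pH 8.0, 300 mM NaCl, 1 mM TCEP; 1 h at 37 C in the dark.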
DT40 TDP1 no CPT = qHTS for Inhibitors of human tyrosyl-DNA phosphodiesterase 1 (TDP1): qHTS in cells in absence of CPT | DT40 Tdp1-/- hTDP1 cells, no CPT, ATP luminescence, 48 h | Potency, µM (highest dose often 46.2 µM), for inactives: at the top dose activity change, negative = growth inhibition, most hits filed as inhibitors | hit rate 15% among 420,000; note: potency is the fitted concentration of half-maximal effect; nearly all actives have a fitted effect of over 55% in size
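Cells were dispensed at 400 per well, compounds added by pin tool, plates incubated ≥48 hr at 37 °C, then CellTiter-Glo added for 30 min at room temperature before luminescence reading. Line: DT40 Tdp1-/- complemented with hTDP1; camptothecin omitted.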
CtBP-E1A inh = blocks the CtBP interaction with E1A. AlphaScreen GST-E1A/His-CtBP binding, 1536-well; stronger effect = lower value. activity change, % (test concentration not listed). hit rate 0.49% among 340,000. AID 651724; in the data active = activity change below about -65%; inconclusive = mostly about -30% to -63%
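Steps: dispense buffer (Tris pH 8.0, NaCl 300 mM, TCEP 1 mM, BSA, Tween 20); add 5X protein mix (GST-E1A, His-CtBP, 125 nM each); pin 23 nL compound; 2 h at 37 °C, dark; add 5X beads (50 ug/mL); 1 h; read.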
TDP1 block = blocks human tyrosyl-DNA phosphodiesterase 1; Q9NUW8; Potency, µM (titrated, usually from 130 µM), inactives show at the highest dose activity change, negative = inhibition, hits mostly inhibitors; recombinant TDP1, AlphaScreen DNA substrate cleavage; hit rate 0.28% among 350,000; note: potency is the fitted concentration of half-maximal effect; nearly all actives have a fitted effect of over 40% in size
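Compounds were preincubated with Tdp1 (1 nM final) for 15 min at room temperature before substrate (15 nM final) started a 5 min reaction; beads (10 ug/ml final) were then added for 10 min before AlphaScreen detection.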
The depositor's hits bear a star; ? = inconclusive; . = no result shown; [ ] = another dose, or the depositor's remark. Unless noted, calls come from the whole dose curve; as a rule, active = well fitted curve in the direction sought with a large enough effect; inconclusive = small, poorly fitted or top-dose-only effect, or another doubt; inactive = no such curve, though single readings can be large; an effect the other way counts as inactive or inconclusive. % is set by controls: 0 for no effect and ±100 for the full control effect.

SMILES | DT40 TDP1 CPT | IL-1B inflam inh | Six1-Eya2 blk | DT40 TDP1 no CPT | CtBP-E1A inh | TDP1 block
CC(C)Oc1ccc(C(CCN)C2CCCCC2)cc1 (configuration not stated) | 13µM* | -99* | 0 | 8.2µM* | -6 | .
Nc1ccc2c(c1)C(=O)C(=O)c1ccccc1-2 | 0.65µM* | -122* | ? | 0.92µM* | ? | -7%
COc1cccc(CNC(=O)c2cc(-c3cccs3)nc3ccccc23)c1 | -14% | . | . | -26% | . | 1%
Cc1ccc(S(=O)(=O)n2nc(-c3ccco3)nc2NCc2ccccc2Cl)cc1 | ? | . | . | ? | . | 9%
Cc1ccc(S(=O)(=O)CCC(=O)Nc2nc(-c3ccccn3)cs2)cc1 | 6.5µM* | 8 | ? | 5.8µM* | -73* | 3%
CC(C)(C)OC(=O)NCc1ccc(NC(=O)c2nc[nH]c2C(=O)N[C@@H](Cc2ccccc2)C(=O)OC(C)(C)C)cc1 | 15µM* | ? | -2 | 12µM* | -5 | 11%
CC(=O)c1ccc2cc3c(cc2c1)OCO3 | -10% | 0 | 1 | ? | 4 | .
CC(C)(C)c1ccc(O)c(N=Cc2cc3c(cc2[N+](=O)[O-])OCO3)c1 | ? | 49 | -25 | 16µM* | -12 | .
CS/C(=N\S(=O)(=O)c1ccccc1)c1ccccc1 | 7% | -13 | 4 | -28% | 14 | 2%
CCCc1ccc(/C=C2\C(=O)c3ccccc3C(O)=C2C(=O)OCC)cc1 | . | . | . | . | . | 8%
COc1ccccc1NC(=O)c1cc2c(CO)cnc(C)c2oc1=Nc1cccc(C(N)=O)c1 | 5.2µM* | 9 | -18 | 1.8µM* | . | .
CCOc1cc(/C=C(\C#N)C(=O)Nc2ccccn2)ccc1O | 0% | 22 | 8 | -3% | 1 | 3%
CC(NC1CCCCC1)C(=O)NN=C(c1ccccc1)c1ccccc1 (configuration not stated) | ? | -63* | 3 | ? | 10 | .
CCOc1cccc(C(=O)Nc2ccc3[nH]ncc3c2)c1 | 7% | -22 | 2 | -15% | -7 | .
O=C(c1cnc(N2CCN(c3ccccn3)CC2)c2ccccc12)N1CCN(c2cccc(Cl)c2)CC1 | 13µM* | -60* | -26 | 12µM* | -14 | 2%
CCC(=O)NCc1c(Cl)cccc1-n1cccc1 | -16% | 8 | -1 | -10% | 0 | 5%
O=C(O)c1ccc(/C=C/C(=O)c2ccc3c(c2)OCCCO3)cc1 | ? | -103* | 5 | 23µM* | 4 | .
CC(C)CCOC(=O)/C=C/c1ccccc1 | . | . | . | . | . | 2%
O=C(NN=Cc1cccc(O)c1O)c1ccccc1 | 2.6µM* | 134 | -90* | 4.6µM* | -91* | .
COc1ccc2c(c1)CC/C(=C/c1ccco1)C2=O | -2% | -14 | -10 | -25% | -12 | 0%
CCn1c(C)nc2cc(C(=O)NN=Cc3ccc([N+](=O)[O-])cc3)ccc21 | 11% | 9 | 4 | 8% | 8 | 45µM*
Cc1c(NC(=O)c2cccc(NC(=O)Cc3ccccc3Cl)c2)c(=O)n(-c2ccccc2)n1C | -2% | 5 | -1 | -10% | 1 | .
O=C(COC(=O)c1ccccn1)Nc1cc(Cl)ccc1Cl | -1% | -11 | -2 | -6% | -1 | -1%
O=C(N/N=C(\CC(=O)c1cccs1)C(F)(F)F)c1ccncc1 | 35% | . | -1 | -3% | -9 | 10%
Cc1cccc(C(=O)NNC(=O)c2c(-c3ccccc3Cl)noc2C)c1O | ? | -4 | -4 | 29µM* | -2 | .
SMILES | DT40 TDP1 CPT | IL-1B inflam inh | Six1-Eya2 blk | DT40 TDP1 no CPT | CtBP-E1A inh | TDP1 block
COc1cc(CC(=O)N2CCN(S(=O)(=O)c3ccc(C(C)C)cc3)CC2)cc(OC)c1OC | 21µM* | -11 | 2 | 21µM* | -3 | .
CCCCNC(=O)C1(C)CCN1C(=O)CSc1ccccc1 (configuration not stated) | 9% | 22 | 4 | -9% | 0 | .
N#C/C(=C\c1ccc(C(=O)O)cc1)c1ccccn1 | 5% | 0 | -1 | -13% | 2 | -1%
O=C(COC(=O)c1cc(NS(=O)(=O)c2cccs2)ccc1O)Nc1cc(Cl)ccc1Cl | -19% | 20 | 8 | -10% | . | -8%
Cc1nnsc1C(=O)Nc1cccc(Cl)c1 | 16% | 30 | 5 | 4% | 8 | 1%
COC(=O)CCC(=O)c1oc2ccc(Br)cc2c1N | ? | 7 | -2 | 26µM* | -7 | -5%
C=CCCN(C1CCCC1)S(=O)(=O)c1ccccc1Br | ? | 10 | 44 | -34% | 5 | .
N#Cc1c(SCC(=O)Nc2nccs2)sc2c(O)cc(=O)[nH]c12 | -4% | -7 | ? | 2% | -70* | .
CCOc1ccc(CNCc2c(C(=O)O)c(C)n(Cc3ccc(F)cc3Cl)c2C)cc1 | ? | . | . | 13µM* | . | 5%
CCOC(=O)C1=C(C)C(c2cccc(Oc3ccccc3)c2)NC(=S)N1 (configuration not stated) | ? | -74* | -5 | ? | -23 | 3%
Cc1onc(-c2ccccc2Cl)c1C(=O)N1CC(C)CC(C)C1 (configuration not stated) | 15µM* | 4 | -3 | 10µM* | 0 | .
Cc1cccc(Cc2nc3ccccc3[nH]2)c1 | -20% | -17 | 10 | ? | 0 | .
CC#CCN(Cc1ccco1)C(=O)C1CCC(=O)N(CCc2cccc(F)c2)C1 (configuration not stated) | 21µM* | -2 | 3 | 15µM* | 2 | .
O=C(C1=C[C@H](c2csc3ccccc23)C[C@H](OCc2ccc(CO)cc2)O1)N1CCCCCCC1 | ? | -20 | 0 | 21µM* | -23 | .
CCOC(=O)C1CCN(C(=O)c2ccc3c(c2)OCO3)CC1 | -8% | -11 | 0 | -16% | 6 | 0%
CCc1ccc(N(CC)C(=O)Cn2cnc3sc(C)c(S(=O)(=O)N4CCN(c5ncccn5)CC4)c3c2=O)cc1 | 5% | . | . | 5% | . | -3%
O=C1SC(SCc2ccccc2)=N/C1=C\c1ccc(C(=O)O)cc1 | 27% | -58* | -3 | -9% | 23 | .
CCn1cc(CN2CCCC(C(=O)Nc3cccc(-c4cc5ccccc5[nH]4)c3)C2)cn1 (configuration not stated) | 4% | -81* | -1 | ? | 0 | 6%
O=S(=O)(c1ccc2ccccc2c1)N1CCN(c2ccc(O)cc2)CC1 | 6.5µM* | 29 | ? | 8.2µM* | . | 9%

Source: PubChem BioAssay (National Center for Advancing Translational Sciences (NCATS))
